Measured values: PubChem BioAssay (NCI)
The panel holds about 83,000 compounds, 20% with a hit somewhere; the sample as a whole holds those more often.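 Cells were grown in 96-well plates and exposed to the test compound at a single concentration for 48 hours; results are reported as percent growth, with values below 10 considered active.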

Assays:
Assay in all cases: NCI-60 one-dose screen, 48 h (100 = growth as untreated, 0 = no growth, -100 = all killed)
[1] = test system: SK-MEL-2 melanoma; conditions: 10 µM
[2] = test system: EKVX NSCLC; conditions: 10 µM
[3] = test system: SN12C renal; conditions: 10 µM
[4] = test system: TK-10 renal; conditions: 10 µM unless noted
[5] = test system: ACHN renal; conditions: 10 µM
[6] = test system: CAKI-1 renal; conditions: 10 µM
[7] = test system: A498 renal; conditions: 10 µM
[8] = test system: CCRF-CEM leukemia; conditions: 10 µM
[9] = test system: MOLT-4 leukemia; conditions: 10 µM
[10] = test system: UO-31 renal; conditions: 10 µM

Measured: growth

COC(=O)C(C)Oc1ccc(OC#N)cc1 (stereo not given)
inactive: [1] 110% | [2] 99.8% | [3] 91.8% | [4] 107% | [5] 101% | [6] 86.5% | [7] 107% | [8] 102% | [9] 73.7%

COc1ccccc1C1OC2=Nc3cc(C)c(C)cc3NC2C1=O (stereo not given)
inactive: [1] 105% | [2] 83.9% | [3] 81.2% | [4] 55.1% | [5] 16.5% | [6] 60.3% | [8] 86.8% | [9] 97.8%

N#CSc1cc(S(N)(=O)=O)ccc1N
inactive: [1] 104% | [2] 115% | [3] 101% | [4] 106% | [5] 112% | [6] 124% | [7] 118% | [9] 84.5%

CC1(C(N)=O)CCC(C(=O)O)C1(C)C (stereo not given)
inactive: [1] 104% | [3] 89.1% | [10] 85.9% | [4] 97.7% | [5] 102% | [6] 99% | [7] 106% | [8] 104% | [9] 123%

CC(O)COc1ccc(-c2ccccc2)cc1 (stereo not given)
inactive: [1] 108% | [2] 93.6% | [3] 101% | [4] 106% | [5] 103% | [6] 91.9% | [7] 78.7% | [8] 95.4% | [9] 121%

CC(C)=NNC(N)=S
inactive: [1] 112% | [3] 74.4% | [10] 79.3% | [4] 113% | [5] 88.3% | [6] 83.3% | [7] 97.8% | [8] 44.2% | [9] 60.4%

CCN1C(=O)/C(=C/C=C/N(C)c2ccccc2)SC1=S
inactive: [1] 82.5% | [3] 94.4% | [10] 94.2% | [4] 85.6% | [5] 75.7% | [6] 91.6% | [7] 92.8% | [8] 92% | [9] 89%

O=C(O)CCCC(=O)O
inactive: [1] 106% | [3] 102% | [10] 87% | [4] 120% | [5] 103% | [6] 105% | [7] 109% | [8] 101% | [9] 103%

CCOC(=O)c1ccc(NC(=S)P(=O)(c2ccccc2)c2ccccc2)cc1
inactive: [1] 119% | [3] 103% | [10] 92.9% | [4] 123% | [5] 102% | [6] 86.3% | [7] 86.3% | [8] 69.8% | [9] 52.6%

O=C(O)CCC(NC(=O)OCc1ccccc1)C(=O)O (stereo not given)
inactive: [1] 105% | [3] 100% | [10] 94.9% | [4] 93.1% | [5] 111% | [6] 101% | [7] 106% | [8] 101% | [9] 105%

CCCCCCCCCCC1CO1 (stereo not given)
inactive: [1] 118% | [3] 102% | [10] 82.2% | [4] 112% | [5] 109% | [6] 104% | [7] 108% | [8] 97.2% | [9] 105%

CC(C)CCCC(=O)O
inactive: [1] 102% | [3] 106% | [10] 95.4% | [4] 105% | [5] 104% | [6] 105% | [7] 86.8% | [8] 101% | [9] 119%

Cc1ccc(C(=O)NC2c3ccccc3Oc3ccccc32)cc1
inactive: [1] 66.4% | [2] 64.6% | [10] 34.4% | [4] 54.4% | [5] 40% | [6] 64.9% | [7] 43.5% | [8] 56.7% | [9] 45.5%
